Laboratory results as given in PubChem BioAssay (NCATS).
Records with an inconclusive call do not appear. Where a call stands in place of a potency, no number is given. Activity calls are given as the source filed them. Calls follow the shape of the dose curve; as a rule, active = well fitted activation curve with a large enough effect; inconclusive = small, poorly fitted or top-dose-only effect; inactive = flat fitted curve, though single readings scatter.

Assay: Primary redox qHTS assay for identification of artifact compounds. (AID 1845223)
Settings: Amplex Red/HRP redox cycling with DTT, fluorescence; series mostly up to 53.8 µM
Outline: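 Redox-cycling detection via DTT (250 uM final) oxidation coupled to Amplex Red (25 uM)/HRP (250 mU/mL) in HBSS. 15 min preincubation plus 30 min after DTT, room temperature. Ex/Em 525/598 nm; 4-parameter Hill fit against DMSO and 10 uM DA3003.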

| Compound | Potency |
| --- | --- |
| COCc1c(Cl)ccc2c1CC[C@H]2c1ncc[nH]1 | inactive |
| CC[C@@H](C)[C@@H]1OC2(C=C[C@H]1C)C[C@@H]1C[C@H](C/C=C(\C)[C@H](O[C@H]3C[C@H](OC)[C@H](O[C@H]4C[C@H](OC)[C@H](NC(C)=O)[C@H](C)O4)[C@H](C)O3)[C@H](C)/C=C/C=C3\CO[C@H]4[C@H](O)C(C)=C[C@@H](C(=O)O1)[C@@]34O)O2 (stereo partly drawn) | inactive |
| CN(C)c1cccc(Oc2cnc(Nc3cccc(O)c3)nc2)c1 | inactive |
| O=c1[nH]cnc2c([C@@H]3N[C@H](CO)[C@@H](O)[C@H]3O)c[nH]c12 | inactive |
| C=C(C)[C@@H]1CC=C(COC(=O)NC(=O)c2ncn3c(=O)n(C)nnc23)CC1 | inactive |
| O=C(Nc1cccc([N+](=O)[O-])c1)c1cccc(S(=O)(=O)N2CCCCCC2)c1 | inactive |
| OC1C=C2C3CN(Cc4cc5c(cc43)OCO5)C2CC1O (stereo not drawn) | inactive |
| CN1CCc2cc3c(cc2C(=O)Cc2cc4c(cc2C1)OCO4)OCO3 | inactive |
| CCOc1ccc(CCNC(=O)c2cc3sc(Cl)cc3n2C)cc1OCC | inactive |
| C=C1C(=O)O[C@@H]2C[C@H](C)[C@@H]3CC(=O)[C@H](O)[C@@]3(C)C[C@H]12 | inactive |
| COc1ccc(C2Oc3c(OC)cc(CCCO)cc3C2COC2OC(CO)C(O)C(O)C2O)cc1OC (stereo not drawn) | inactive |
| CC(C)=C[C@@H]1[C@H](CO[C@@H]2O[C@H](CO)[C@@H](O)[C@H](O)[C@H]2O)C1(C)C | inactive |
| C=CS(=O)(=O)NC1CCN(C(=O)CNc2cc(I)c(Cl)cc2OC)CC1 | inactive |
| N#Cc1cc(-c2ccnc(Nc3ccc(N4CCOCC4)cc3)n2)ccc1OC1CCOCC1 | inactive |
| CC(O)C(C)n1ncn(-c2ccc(N3CCN(c4ccc(OCC5COC(Cn6cncn6)(c6ccc(Cl)cc6Cl)O5)cc4)CC3)cc2)c1=O (stereo not drawn) | inactive |
| CCn1c(=O)c(-c2ccc(-c3cncs3)cc2Cl)cc2cnc(Nc3ccc(N4CCN(C)CC4)cc3)nc21 | inactive |
| CC(=O)O[C@]1(C(C)=O)CC[C@H]2[C@@H]3CCC4=CC(=O)CCC4=C3[C@@H](c3ccc(N(C)C)cc3)C[C@@]21C | inactive |

| Compound | Potency |
| --- | --- |
| Cc1c(F)ccc(C(=O)Nc2cc([N+](=O)[O-])ccc2N2CCN(C)CC2)c1Cl | inactive |
| CCOc1ccc(-n2c([C@@H](C)N(Cc3cccnc3)C(=O)Cc3ccc(OC(F)(F)F)cc3)nc3ncccc3c2=O)cc1 | inactive |
| CC(C)(C)OC(=O)c1ncn2c1C(C)(C)Nc1ccccc1-2 | inactive |
| Cc1c(NC(=O)c2cc3c(s2)CCCC3)cccc1-c1cn(C)c(=O)c(Nc2ccc(C3C(=O)N(C)CCN3C)cc2)n1 (stereo not drawn) | inactive |
| O=c1ccc2ccc(OCCCCN3CCN(c4cccc5sccc45)CC3)cc2[nH]1 | inactive |
| COc1cc(-c2cn(C3CCc4c(F)cccc4N(CC(F)(F)F)C3=O)nn2)ccc1-n1cnc(C)c1 (stereo not drawn) | inactive |
| CC1CCCC(O)CC(=O)c2c(O)cc(O)cc2CC(=O)O1 (stereo not drawn) | inactive |
| CC(C)(O)/C=C/C(=O)[C@](C)(O)[C@H]1[C@H](O)C[C@@]2(C)[C@@H]3CC=C4[C@@H](C[C@H](O[C@@H]5O[C@H](CO)[C@@H](O)[C@H](O)[C@H]5O)C(=O)C4(C)C)[C@]3(C)C(=O)C[C@]12C | inactive |
| C=CC(=O)N1CCN(C(=O)CNc2cc(-c3ccccc3Cl)c(Cl)cc2OC)CC1 | inactive |
| Cn1c(CO)c(-c2ccccc2)c2cc([N+](=O)[O-])ccc21 | inactive |
| Cc1cn2c(n1)Cc1ccc(Cl)cc1C(c1ccc(N)cc1)=N2 | inactive |
| CCCc1cc(C)[nH]c(=O)c1CNC(=O)c1cc(-c2ccc(N3CCN(C(C)C)CC3)nc2)cc2c1cnn2C(C)C | inactive |
| CCC(C)/C=C(C)/C=C/C1=CC2=C(Cl)C(=O)C(C)(OC(C)=O)C(=O)C2(O)C(OC)O1 (stereo not drawn) | inactive |
| O=C(NNc1nc2cc(F)ccc2n2cccc12)c1cnccn1 | inactive |
| O=[N+]([O-])c1ccc(Oc2ccc3c(c2)CCC(c2ccccc2)O3)nc1 (stereo not drawn) | inactive |
| CC(C)C[C@@H](C(=O)N[C@@H](Cc1ccc(OCc2ccccc2)cc1)C(=O)NC(C)(C)C)N(C)Cc1ccc(C(C)(C)C)cc1 | inactive |
